Structures are written as SMILES. The whole screen tested about 69,000 compounds, of which about 1,000 (1.4%) showed an effect of 50% or more. This is one part of a sample in which strong results are shown more often than they occur.

This test concerns Leishmania donovani. The experiment in a line: Leishmania intramacrophage assay. It counts as functional, organism-based. On the set-up: scale not given: in the data most compounds retested in dose-response had high values.

Take `Cc1cc(C)n(C2CCN(S(C)(=O)=O)CC2)n1`: the “Percent Effect” value (30.3 µM, […]) was -8.348%. With `O=C(Nc1cc(Cl)ccc1Cl)NC1CCN(C2CCOC2)CC1` (centres undefined), the “Percent Effect” value (30.3 µM, […]) was -19.47%.

On to `O=C(NCCn1ccnc1)N1CCCN(Cc2cccs2)CC1`, for which the “Percent Effect” value (30 µM) stood at 32.04%. Regarding `CN(C)C(=O)C1CN(c2ncccn2)CCN1C` (centres undefined), the “Percent Effect” value (30.3 µM, […]) was determined as 10.06%. `COc1nc2c(cc1C(=O)N1CCCC1c1ccccn1)CCC2` (centres undefined): the “Percent Effect” value (30.3 µM, […]) came to 15.04%. For `CCn1cnnc1C1CCN(C(=O)C(OC)c2ccccc2)CC1` (centres undefined), under “30 µM, 30.03 µM”, the “Percent Effect” value is recorded as 25.64%. Take `Fc1cnc(N2CCOC3(CCN(Cc4cccs4)CC3)C2)nc1.O=C(O)C(F)(F)F.O=C(O)C(F)(F)F`: the “Percent Effect” value (30.3 µM, […]) is on record as 53.49%. Turning to `O=C(O)C(F)(F)F.c1cnc(NC2COC3(CCN(Cc4cccs4)CC3)C2)nc1` (centres undefined), the “Percent Effect” value (30.3 µM, […]) is -71.32%. For `Cc1ccc(CN2CCC3(CC2)CC(N2CCN(C)CC2)CO3)s1.O=C(O)C(F)(F)F.O=C(O)C(F)(F)F.O=C(O)C(F)(F)F` (centres undefined), the “Percent Effect” value (30.3 µM, […]) is given as 35.32%.

`O=C(O)C(F)(F)F.O=C(c1ccccc1)N1CCOC2(CCN(Cc3cccs3)CC2)C1`: under “30.3 µM, […]”, the “Percent Effect” value came out at 5.175%.

For `CN1CCN(C2COC3(CCN(Cc4cccs4)CC3)C2)CC1.O=C(O)C(F)(F)F.O=C(O)C(F)(F)F` (centres undefined), the “Percent Effect” value (30.3 µM, […]) was 53.18%. In the case of `CCc1ccc(CN2CCC3(CC2)CC(N2CCN(C)CC2)CO3)cc1.O=C(O)C(F)(F)F` (centres undefined), the “Percent Effect” value (30 µM, 30.03 µM) was determined as 78.58%. The same measure, in the same setting: to `Fc1cnc(N2CCOC3(CCN(Cc4ccsc4)CC3)C2)nc1.O=C(O)C(F)(F)F.O=C(O)C(F)(F)F` belongs 16.14%. `CN1CCN(C2COC3(CCN(Cc4ccsc4)CC3)C2)CC1.O=C(O)C(F)(F)F.O=C(O)C(F)(F)F` (centres undefined): where the note is “30.3 µM, […]”, the “Percent Effect” value came to 20.49%.

Consider `CN1CCN(C2COC3(CCN(Cc4ccc(F)cc4)CC3)C2)CC1.O=C(O)C(F)(F)F.O=C(O)C(F)(F)F.O=C(O)C(F)(F)F` (centres undefined), for which the “Percent Effect” value (30.3 µM, […]) was found to be 32.4%. With `COc1ccc(C2CC(=O)Oc3cc(C)[nH]c(=O)c32)cc1` (centres undefined), the “Percent Effect” value (30 µM, 30.03 µM) is reported as -4.044%. Turning to `Cc1nnc(C2Cc3ccccc3CN2Cc2nc(C(C)C)no2)o1` (centres undefined), the “Percent Effect” value (30 µM) was -13.45%. Take `CC(C)N1C(=O)CC(NC(=O)c2cc(Cl)sc2Cl)C1=O` (centres undefined): the “Percent Effect” value (30.3 µM, […]) is on record as 8.109%.

Turning to `O=C(NCc1cccnc1)[C@@H]1C[C@H]2[C@H](CCN2c2ncccn2)O1.O=C(O)C(F)(F)F.O=C(O)C(F)(F)F`, the “Percent Effect” value (30.3 µM, […]) worked out at 4.628%. Still for that read-out and setting: to `COCC(NC(=O)NCc1cccc(C#N)c1)c1ccco1` (centres undefined) belongs 13.13%; to `Cc1nc(CN2CCN(c3cncc(Cl)n3)CC2)no1`, -1.637%; to `Cc1noc(CN2CCN(c3cncc(Cl)n3)CC2)n1`, 51.54%.

For the compound `Cc1noc(CN2CCN(CCO)CC2)n1`, the “Percent Effect” value (30.3 µM, […]) was 9.212%. Take `Cc1nc2cc(C(=O)N3CCCC(n4cncn4)C3)ccc2n1C` (centres undefined): the “Percent Effect” value (30 µM, 30.03 µM) amounted to 12.85%. Turning to `Fc1cccnc1N1CCCC(c2nccs2)C1` (centres undefined), the “Percent Effect” value (30.3 µM, […]) was found to be 14.11%. As to `Cc1cc2n(n1)CC(CNC1CCN(Cc3ccccc3C)CC1)CN2` (centres undefined), for the setting “30 µM, 30.03 µM”, the “Percent Effect” value worked out at 54.12%. Take `Cc1cccc(CN2CCC(NCC3CNc4cc(C)nn4C3)CC2)c1` (centres undefined): where the note is “30.3 µM, […]”, the “Percent Effect” value turned out to be 50.3%. On the same count and under the same terms, to `Cc1cc2n(n1)CC(CNC1CCN(Cc3ccncc3)CC1)CN2` (centres undefined) belongs 2.182%. With `Cc1ccccc1CN1CCC(NCC2CNc3ccnn3C2)CC1` (centres undefined), the “Percent Effect” value (30 µM, 30.03 µM) was 58.34%. Same read-out and setting: the result for `c1ccc(Cn2cccn2)c(CNCC2CNc3ccnn3C2)c1` (centres undefined) reads 46.43%. In the case of `Cc1cc2n(n1)CC(CNC1CCN(CCc3ccccc3)CC1)CN2` (centres undefined), the “Percent Effect” value (30.3 µM, […]) amounted to 15.82%. For the compound `OCc1ccccc1CNCC1CNc2ccnn2C1` (centres undefined), the “Percent Effect” value (30.3 µM, […]) stood at 22.72%. Same read-out and setting: to `Cc1cc2n(n1)CC(CNC1CCN(c3ccccn3)CC1)CN2` (centres undefined) belongs -5.394%; to `Cc1cc2n(n1)CC(CNC1CCN(Cc3ccccn3)CC1)CN2` (centres undefined), 17.09%. Same read-out and setting: to `O=C(c1cscn1)N1CCc2ncnc(-c3ccncc3)c2CC1` belongs 15.49%; to `Cc1ncc2c(c1CNC(=O)C1(c3ccc(F)cc3)CC1)CCNC2`, 8.933%; to `Oc1cc(CN2CCC(O)(Cn3ccnc3)CC2)nc2ccc(F)cc12`, 12.45%. As to `Cc1nc(CN2CCCC(N(C)Cc3c(C)noc3C)C2)no1` (centres undefined), the “Percent Effect” value (30 µM, 30.03 µM) turned out to be 36.91%.

Turning to `COc1ccc(C(=O)N2CCCCC2c2nc(C)cs2)nn1` (centres undefined), the “Percent Effect” value (30 µM, 30.03 µM) worked out at 9.548%.

With `CCn1c(CC2CCN(C(=O)C3CNCCO3)CC2)nn(C)c1=O` (centres undefined), the “Percent Effect” value (30.3 µM, […]) is recorded as -9.405%. Take `O=C(C1CNCCO1)N1CCCC(c2ccccc2)(c2ccccc2)C1` (centres undefined): the “Percent Effect” value (30.3 µM, […]) turned out to be 80.57%. Regarding `O=C(C1CNCCO1)N1CCC(c2cc(N3CCCC3)ncn2)CC1` (centres undefined), the “Percent Effect” value (30.3 µM, […]) is on record as -9.261%. The same measure, in the same setting: the result for `O=C(NCc1cccnc1)[C@@H]1CC[C@@H]2[C@@H](CCN2c2ncc(F)cn2)O1.O=C(O)C(F)(F)F.O=C(O)C(F)(F)F` reads 56.7%. Still for that read-out and setting: the result for `Cc1csc(CN2CC[C@H]3O[C@H](C(=O)Nc4cccnc4)CC[C@H]32)n1.O=C(O)C(F)(F)F.O=C(O)C(F)(F)F` reads 50.68%; that for `O=C(Nc1cnccn1)[C@@H]1CC[C@@H]2[C@@H](CCN2Cc2nccs2)O1.O=C(O)C(F)(F)F`, -8.357%. On the same count and under the same terms, to `O=C(NCc1cccnc1)[C@H]1CC[C@@H]2[C@@H](CCN2c2ncccn2)O1.O=C(O)C(F)(F)F.O=C(O)C(F)(F)F` belongs 6.718%; to `Cc1cccc(CN2CC[C@H]3O[C@H](C(=O)Nc4cnccn4)CC[C@H]32)n1.O=C(O)C(F)(F)F.O=C(O)C(F)(F)F`, 32.33%; to `O=C(NCc1cccnc1)[C@@H]1CC[C@@H]2[C@@H](CCN2c2ncccn2)O1.O=C(O)C(F)(F)F.O=C(O)C(F)(F)F`, 42.67%. `CC(C)CN1CC(O)CN(S(=O)(=O)c2ccccc2)CC1=O` (centres undefined): where the note is “30.3 µM, […]”, the “Percent Effect” value is given as -1.941%. On to `CN(Cc1ccncc1)C(=O)NCc1nnc2n1CCCCC2`, for which the “Percent Effect” value (30 µM) is recorded as -1.906%. Turning to `COCCn1cc(NCc2cn(C)nc2-c2ccncc2)cn1`, where the note is “30.3 µM, […]”, the “Percent Effect” value worked out at 4.13%. As for `O=C(O)C(F)(F)F.OCCN1CCOC2(CCCN(c3cccc(F)c3)C2)C1` (centres undefined), under “30 µM, 30.03 µM”, the “Percent Effect” value is given as 37.14%.

In the case of `Cc1ccc(C2CSCCN2C(=O)c2cccs2)o1` (centres undefined), the “Percent Effect” value (30.3 µM, […]) is reported as 15.58%. On the same count and under the same terms, to `CC(C)CN1CC2(CCN(C(=O)c3cn4cccnc4n3)CC2)CC1=O` belongs -23.89%. On the same count and under the same terms, to `CN1CC2(CCN(C(=O)c3cn4cccnc4n3)CC2)CC1=O` belongs -9.039%. The same measure, in the same setting: the result for `CCN1CC2(CCC1=O)CCN(C(=O)c1cn3cccnc3n1)CC2` reads 50.01%. In the case of `CCOCc1cnc2n1CCN(C(=O)Cc1cccs1)C2C` (centres undefined), the “Percent Effect” value (30.3 µM, […]) amounted to 53.58%. On the same count and under the same terms, the result for `CC1c2ncc(Cn3cncn3)n2CCN1C(=O)Cc1cccs1` (centres undefined) reads 31.82%. Regarding `CCOCc1cnc2n1CCN(C(=O)Cc1ccco1)C2C` (centres undefined), for the setting “30.3 µM, […]”, the “Percent Effect” value turned out to be 17.38%.

The values are drawn from ChEMBL document CHEMBL3988442, “University of Dundee, Small-Polar-MMV Screening Library” (2021).
